Reference: PubChem BioAssay (Tox21)
Values joined by “and” are separate entries in the source; they are usually repeats but may differ in a detail not shown here. Identical values can stand only once. Inconclusive results are not listed. A call without a number means that no potency is given here. Active and inactive are the calls of the source. Calls follow the shape of the dose curve; as a rule, active = well fitted inhibition curve with a large enough effect in the repeat runs; inconclusive = weak or mixed curves; inactive = flat fitted curve, though single readings scatter.

target: Luciferin 4-monooxygenase (Photinus pyralis) (UniProt P08659); assay: qHTS assay to identify small molecule inhibitors of firefly luciferase (AID 1224835); also: nearly all actives have a fitted effect of over 25% in size; conditions: purified P. pyralis luciferase, luminescence inhibition; series mostly up to 115 µM
Excerpt: U.S. Tox21 Program National Center for Advancing Translational Sciences [NCATS] NIH Chemical Genomics Center [NCGC] U.S. Environmental Protection Agency [EPA] National Institutes of Environmental Health Sciences [NIEHS] National Toxicology Program [NTP] U.S. Food and Drug Administration [FDA] Tox21 Assay Overview: Firefly (Photinus pyralis) luciferase is one of the most commonly used transcriptional reporters. Firefly luciferase reporter-gene assays are generally considered one of the most sensitive assay types (Wood, 1995; Wood, 1998). However, it was initially observed, in 1991, by Thompson et al., that compounds that resemble the substrates of firefly luciferase (FLuc) can act as competitive inhibitors of the enzyme, and that these compounds, upon interaction with luciferase in the cell, can actually stabilize the protein and increase its half-life. Previous profiling work by other groups to determine the prevalence of compounds that affect FLuc enzymatic activity (PubChem AID 411) identified that ~3% of the MLSMR library (then at ~72K) inhibited FLuc. […] Thus the Tox21 10K library is profiled for activity against FLuc using a biochemical assay of purified FLuc and KM concentrations of FLuc substrates (D-luciferin and ATP).
These assay plates were then treated with 23nL of compound or DMSO using a Kalypsys pin tool, which allows for delivery of a 6-point interplate titration of each compound to the assay plate (quantitative HTS.) 1 uL of firefly luciferase mix (containing 50 mM Tris acetate, pH 7.6, 0.04 uM P. pyralis luciferase, 0.01% Tween, 0.05% BSA and dH2O) was then delivered by FRD to each well. Luciferase activity was then measured using a ViewLux CCD imager.

Luciferin 4-monooxygenase (Photinus pyralis), sequence (P08659 whole entry, looked up): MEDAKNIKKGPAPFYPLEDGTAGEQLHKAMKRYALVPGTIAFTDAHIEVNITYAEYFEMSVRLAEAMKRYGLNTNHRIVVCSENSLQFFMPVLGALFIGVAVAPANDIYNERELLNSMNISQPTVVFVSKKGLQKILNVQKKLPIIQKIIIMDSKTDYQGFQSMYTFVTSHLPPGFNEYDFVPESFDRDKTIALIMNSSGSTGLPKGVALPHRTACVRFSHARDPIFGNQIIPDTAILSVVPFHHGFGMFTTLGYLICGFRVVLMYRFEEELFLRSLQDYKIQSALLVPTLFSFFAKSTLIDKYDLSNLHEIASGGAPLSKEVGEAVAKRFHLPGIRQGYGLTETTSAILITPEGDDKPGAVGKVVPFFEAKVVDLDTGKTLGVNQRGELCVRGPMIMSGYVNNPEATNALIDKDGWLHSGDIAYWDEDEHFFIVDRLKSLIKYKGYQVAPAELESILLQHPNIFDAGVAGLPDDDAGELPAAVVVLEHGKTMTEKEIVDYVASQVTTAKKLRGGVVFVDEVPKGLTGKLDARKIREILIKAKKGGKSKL

How did the Potency turn out when `COC[C@@H](NC(C)=O)C(=O)NCc1ccccc1` was run?
The Potency was “inactive”.

With `C=CC=O` as the compound, how does the Potency read?
Its Potency is “inactive”.

`CCCN1CCC[C@@H]2Cc3nc(N)ncc3C[C@H]21` was tested. Which Potency did it give?
The Potency was “inactive”.

`CCNc1nc(Cl)nc(NC(C)(C)C)n1` was tested. Which Potency did it give?
The Potency was “inactive”.

For `CCN(CC)CCOC(=O)C(O)(c1ccccc1)c1ccccc1`, which Potency is on record?
Its Potency is “inactive”.

`N#CN` was tested. Which Potency did it give?
The Potency was “inactive”.

For `O=C1CC(=O)NC(=O)N1`, which Potency is on record?
Its Potency is “inactive”.

For `C/C(=N\NC(=O)Nc1cc(F)cc(F)c1)c1ncccc1C(=O)O`, which Potency is on record?
Its Potency is “inactive”.

`NCCOS(=O)(=O)O` was tested. Which Potency did it give?
Its Potency is “inactive”.

With `NC(=O)CS(=O)C(c1ccccc1)c1ccccc1` (stereo not given) as the compound, how does the Potency read?
Its Potency is “inactive”.

`O=P(O)(O)CN(CP(=O)(O)O)CP(=O)(O)O` was tested. Which Potency did it give?
Its Potency is “inactive”.

For `C[C@H](N)C(=O)c1ccccc1`, which Potency is on record?
The Potency was “inactive”.

`CCNP(=S)(OC)O/C(C)=C/C(=O)OC(C)C` (stereo not given) was tested. Which Potency did it give?
Its Potency is “inactive”.

For `CCOP(=S)(OCC)Oc1ccc(Cl)cc1Cl`, which Potency is on record?
Its Potency is “inactive”.

How did the Potency turn out when `CCN1CCCC1CNC(=O)C(O)(c1ccccc1)c1ccccc1` (stereo not given) was run?
Its Potency is “inactive”.

For `ClC1=C(Cl)C2(Cl)C(CBr)CC1(Cl)C2(Cl)Cl` (stereo not given), which Potency is on record?
The Potency was “inactive”.

How did the Potency turn out when `CCN[C@@H](C)Cc1ccccc1` was run?
The Potency was “inactive”.

`COc1ccc(CN2CCNCC2)c(OC)c1OC` was tested. Which Potency did it give?
The Potency was “inactive”.

For `O=c1[nH]c2ccccc2o1`, which Potency is on record?
The Potency was “inactive”.

With `Cc1cccc2sc3nncn3c12` as the compound, how does the Potency read?
The Potency was “inactive”.

`CCN[C@@H](C)Cc1cccc(C(F)(F)F)c1` was tested. Which Potency did it give?
Its Potency is “inactive”.

How did the Potency turn out when `O=C(Cl)c1ccccc1` was run?
Its Potency is “inactive”.

Which Potency does the source give for `O=C1C2CC=CCC2C(=O)N1SC(Cl)(Cl)Cl` (stereo not given) here?
The Potency was 25.1 µM (active) and 31.2 µM (active).

How did the activity change, negative = inhibition turn out when `CC(=O)OCC1=C(C(=O)O)N2C(=O)[C@@H](N)[C@H]2SC1` was run?
Its activity change, negative = inhibition is 5.1% [at 23.6 µM] (inactive).

How did the Potency turn out when `N[C@@H](Cc1ccc(Oc2cc(I)c(O)c(I)c2)c(I)c1)C(=O)O` was run?
Its Potency is “inactive”.

Which Potency does the source give for `Cc1ccc(Cl)c(O)c1` here?
Its Potency is “inactive”.

For `CCC(C)C(C)(COC(N)=O)COC(N)=O` (stereo not given), which Potency is on record?
Its Potency is “inactive”.

With `O=C/C=C/c1ccco1` as the compound, how does the Potency read?
The Potency was “inactive”.

`N#CC(Br)(Br)C(N)=O` was tested. Which Potency did it give?
The Potency was “inactive”.

With `O=C(O)C(Cl)Br` (stereo not given) as the compound, how does the Potency read?
Its Potency is “inactive”.

How did the Potency turn out when `C=CCN1CC[C@]23CCCC[C@H]2[C@H]1Cc1ccc(O)cc13` was run?
Its Potency is “inactive”.

Which Potency does the source give for `CCc1ccc(C2CCNCC2)cc1` here?
Its Potency is “inactive”.

How did the Potency turn out when `CC(Cc1ccccc1)NCCCCl` (stereo not given) was run?
Its Potency is “inactive”.

`CCC(=O)c1ccc(Cl)cc1` was tested. Which Potency did it give?
Its Potency is “inactive”.

With `O=C1CCCCC1Cl` (stereo not given) as the compound, how does the Potency read?
The Potency was “inactive”.

With `CC(C)[C@]12CC(=O)[C@H](C)[C@H]1C2` as the compound, how does the Potency read?
Its Potency is “inactive”.

Which Potency does the source give for `ClCCN1CCCC1` here?
The Potency was “inactive”.

For `CC(C)(C)C(=O)C(Cl)Cl`, which Potency is on record?
The Potency was “inactive”.

For `COP(=O)(OC)O/C(C)=C/C(=O)N(C)C`, which Potency is on record?
Its Potency is “inactive”.

How did the Potency turn out when `CC(C)(C1CCC(O)CC1)C1CCC(O)CC1` (stereo not given) was run?
Its Potency is “inactive”.
